The entries come from a sample that favours the strongest signals as a whole.
Assays:
Test in all cases: glycan array binding signal (z-score within array); higher = stronger binding
Settings in all cases: glycan notation: IUPAC condensed, linker removed
[1] = biological target: Fuc(a1-2)Gal(b1-3)GlcNAc(b1-2)Man(a1-3)[Fuc(a1-2)Gal(b1-3)GlcNAc(b1-2)Man(a1-6)]Man(b1-4)GlcNAc(b1-4)GlcNAc
Summary of the method: (§1)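 Glycan array data came from 3228 arrays in the Consortium for Functional Glycomics database, and only arrays with an available protein sequence were kept. Glycan names were put into IUPAC-condensed notation, and columns mapping to the same glycan were averaged. The binding signal is a within-array Z-score, averaged across arrays of one protein sequence run at different concentrations or buffers and across linkers. A negative Z-score can be read as non-binding.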

[2] = biological target: Fuc(a1-2)Gal(b1-3)GlcNAc(b1-3)[Fuc(a1-3)[Gal(b1-4)]GlcNAc(b1-6)]Gal(b1-4)Glc
Summary of the method: as §1

[3] = biological target: Fuc(a1-2)Gal(b1-3)[Fuc(a1-4)]GlcNAc
Summary of the method: as §1

[4] = biological target: Fuc(a1-2)Gal(b1-4)GlcNAc(b1-2)[Fuc(a1-2)Gal(b1-4)GlcNAc(b1-4)]Man(a1-3)[Fuc(a1-2)Gal(b1-4)GlcNAc(b1-2)Man(a1-6)]Man(b1-4)GlcNAc(b1-4)GlcNAc
Summary of the method: as §1

[5] = biological target: Fuc(a1-2)[Gal(a1-3)]Gal(b1-3)GlcNAc
Summary of the method: as §1

[6] = biological target: Fuc(a1-2)[GalNAc(b1-3)]Gal
Summary of the method: as §1

[7] = biological target: Fuc(a1-3)[Gal(b1-4)]GlcNAc(b1-3)GalNAc
Summary of the method: as §1

[8] = biological target: Gal(a1-3)Gal(b1-4)Glc
Summary of the method: as §1

[9] = biological target: Gal(a1-3)Gal(b1-4)GlcNAc
Summary of the method: as §1

[10] = biological target: Gal(a1-3)[Gal(a1-4)]Gal(b1-4)GlcNAc
Summary of the method: as §1

[11] = biological target: Gal(a1-4)Gal(b1-4)GlcNAc
Summary of the method: as §1

[12] = biological target: Gal(b1-3)Gal(b1-4)GlcNAc(b1-2)Man(a1-3)[Gal(b1-3)Gal(b1-4)GlcNAc(b1-2)Man(a1-6)]Man(b1-4)GlcNAc(b1-4)GlcNAc
Summary of the method: as §1

[13] = biological target: Gal(b1-3)GalNAc(b1-3)Gal(a1-4)Gal(b1-4)Glc
Summary of the method: as §1

[14] = biological target: Gal(b1-3)GlcNAc
Summary of the method: as §1

[15] = biological target: Gal(b1-3)GlcNAc(b1-3)Gal(b1-4)GlcNAc(b1-6)[Gal(b1-3)GlcNAc(b1-3)]Gal(b1-4)Glc
Summary of the method: as §1

[16] = biological target: Gal(b1-3)[Fuc(a1-4)]GlcNAc
Summary of the method: as §1

[17] = biological target: Gal(b1-3)[Fuc(a1-4)]GlcNAc(b1-2)Man(a1-3)[Gal(b1-3)[Fuc(a1-4)]GlcNAc(b1-2)Man(a1-6)]Man(b1-4)GlcNAc(b1-4)[Fuc(a1-6)]GlcNAc
Summary of the method: as §1

[18] = biological target: Gal(b1-3)[Fuc(a1-4)]GlcNAc(b1-3)Gal(b1-4)GlcNAc
Summary of the method: as §1

[19] = biological target: Gal(b1-4)Gal
Summary of the method: as §1

[20] = biological target: Gal(b1-4)GlcNAc(b1-3)Gal(b1-3)GlcNAc
Summary of the method: as §1

[21] = biological target: Gal(b1-4)GlcNAc(b1-3)Gal(b1-4)[Fuc(a1-3)]GlcNAc(b1-3)Gal(b1-4)[Fuc(a1-3)]GlcNAc
Summary of the method: as §1

[22] = biological target: Gal(b1-4)GlcNAc(b1-3)[GlcNAc(b1-6)]Gal(b1-4)GlcNAc
Summary of the method: as §1

[23] = biological target: Gal3S(b1-3)GalNAc
Summary of the method: as §1

[24] = biological target: Gal3S(b1-4)GlcNAc6S
Summary of the method: as §1

[25] = biological target: Gal3S6S(b1-4)GlcNAc6S
Summary of the method: as §1

[26] = biological target: Gal6S(b1-3)GlcNAc6S
Summary of the method: as §1

[27] = biological target: Gal6S(b1-4)GlcNAc
Summary of the method: as §1

[28] = biological target: GalNAc(b1-3)Gal(a1-4)Gal(b1-4)GlcNAc
Summary of the method: as §1

[29] = biological target: Glc(a1-4)Glc
Summary of the method: as §1

[30] = biological target: Glc(b1-4)Glc
Summary of the method: as §1

[31] = biological target: GlcA(b1-3)GlcNAc
Summary of the method: as §1

[32] = biological target: GlcNAc(b1-2)Man(a1-3)[GlcNAc(b1-2)Man(a1-6)]Man(b1-4)GlcNAc(b1-4)[Fuc(a1-6)]GlcNAc
Summary of the method: as §1

[33] = biological target: GlcNAc(b1-2)[GlcNAc(b1-4)]Man(a1-3)[GlcNAc(b1-4)][GlcNAc(b1-2)Man(a1-6)]Man(b1-4)GlcNAc(b1-4)GlcNAc
Summary of the method: as §1

[34] = biological target: GlcNAc(b1-2)[GlcNAc(b1-6)]Man(a1-6)[GlcNAc(b1-2)Man(a1-3)][GlcNAc(b1-4)]Man(b1-4)GlcNAc(b1-4)GlcNAc
Summary of the method: as §1

[35] = biological target: GlcNAc(b1-4)GlcNAc(b1-4)GlcNAc
Summary of the method: as §1

[36] = biological target: GlcNAc(b1-4)[GlcNAc(b1-6)]GalNAc
Summary of the method: as §1

[37] = biological target: Kdn(a2-3)Gal(b1-3)GalNAc
Summary of the method: as §1

[38] = biological target: Kdn(a2-3)Gal(b1-4)GlcNAc
Summary of the method: as §1

[39] = biological target: Kdn(a2-6)Gal(b1-4)GlcNAc
Summary of the method: as §1

[40] = biological target: Neu5Ac(a2-3)Gal(b1-3)GalNAc(b1-4)[Neu5Ac(a2-8)Neu5Ac(a2-3)]Gal(b1-4)Glc
Summary of the method: as §1

[41] = biological target: Neu5Ac(a2-3)Gal(b1-3)GlcNAc(b1-3)GalNAc
Summary of the method: as §1

[42] = biological target: Neu5Ac(a2-3)GalNAc
Summary of the method: as §1

[43] = biological target: Neu5Ac(a2-6)Gal
Summary of the method: as §1

[44] = biological target: Neu5Ac(a2-6)Gal(b1-4)GlcNAc(b1-2)Man(a1-3)[Man(a1-6)]Man(b1-4)GlcNAc(b1-4)GlcNAc
Summary of the method: as §1

[45] = biological target: Neu5Ac(a2-6)Gal(b1-4)GlcNAc6S
Summary of the method: as §1

[46] = biological target: Neu5Ac(a2-6)GalNAc(b1-4)GlcNAc
Summary of the method: as §1

[47] = biological target: Neu5Ac(a2-8)Neu5Ac
Summary of the method: as §1

[48] = biological target: Neu5Gc(a2-6)Gal(b1-4)GlcNAc
Summary of the method: as §1

[49] = biological target: Neu5Gc(b2-6)Gal(b1-4)GlcNAc
Summary of the method: as §1

B1: SEX4 (Arabidopsis thaliana), Q944A8 (protein)
chain: TQAMGAVLTYRHELGMNYNFIRPDLIVGSCLQTPEDVDKLRKIGVKTIFCLQQDPDLEYFGVDISSIQAYAKKYSDIQHIRCEIRDFDAFDLRMRLPAVVGTLYKAVKRNGGVTYVHCTAGMGRAPAVALTYMFWVQGYKLMEAHKLLMSKRSCFPKLDAIRNATIDILTGLKRKTVTLTLKDKGFSRVEISGLDIGWGQRIPLTLGKGTGFWILKRELPEGQFEYKYIIDGEWTHNEAEPFIGPNKDGHTNNYAKVVDDPTSVDGTTRERLSSEDPELLEEERSKLIQFLETCSEAEV
glycan array binding signal (z-score) [1]: -0.14
glycan array binding signal (z-score) [2]: -0.488
glycan array binding signal (z-score) [3]: -0.43
glycan array binding signal (z-score) [4]: 3.41
glycan array binding signal (z-score) [5]: -0.101
glycan array binding signal (z-score) [6]: -0.555
glycan array binding signal (z-score) [7]: 2.34
glycan array binding signal (z-score) [8]: -0.237
glycan array binding signal (z-score) [9]: 0.108
glycan array binding signal (z-score) [10]: -0.539
glycan array binding signal (z-score) [11]: -0.482
glycan array binding signal (z-score) [12]: -0.329
glycan array binding signal (z-score) [13]: -0.231
glycan array binding signal (z-score) [14]: -0.554
glycan array binding signal (z-score) [15]: -0.273
glycan array binding signal (z-score) [16]: -0.398
glycan array binding signal (z-score) [17]: -0.406
glycan array binding signal (z-score) [18]: 0.013
glycan array binding signal (z-score) [19]: -0.4
glycan array binding signal (z-score) [20]: -0.483
glycan array binding signal (z-score) [21]: -0.35
glycan array binding signal (z-score) [22]: -0.354
glycan array binding signal (z-score) [23]: -0.502
glycan array binding signal (z-score) [24]: 0.229
glycan array binding signal (z-score) [25]: 2.76
glycan array binding signal (z-score) [26]: 1.27
glycan array binding signal (z-score) [27]: 0.104
glycan array binding signal (z-score) [28]: -0.406
glycan array binding signal (z-score) [29]: -0.393
glycan array binding signal (z-score) [30]: -0.561
glycan array binding signal (z-score) [31]: 16
glycan array binding signal (z-score) [32]: 3.1
glycan array binding signal (z-score) [33]: 0.008
glycan array binding signal (z-score) [34]: -0.06
glycan array binding signal (z-score) [35]: -0.388
glycan array binding signal (z-score) [36]: -0.489
glycan array binding signal (z-score) [37]: 0.126
glycan array binding signal (z-score) [38]: 0.514
glycan array binding signal (z-score) [39]: -0.36
glycan array binding signal (z-score) [40]: 0.161
glycan array binding signal (z-score) [41]: 2.39
glycan array binding signal (z-score) [42]: -0.529
glycan array binding signal (z-score) [43]: -0.496
glycan array binding signal (z-score) [44]: 2.32
glycan array binding signal (z-score) [45]: 2.46
glycan array binding signal (z-score) [46]: -0.017
glycan array binding signal (z-score) [47]: -0.065
glycan array binding signal (z-score) [48]: 0.489
glycan array binding signal (z-score) [49]: -0.09

From the supplement of paper PMC8728848
